Screening data: PubChem BioAssay, Broad Institute
ERp5 inh: ERp5 (human) disulfide isomerase inhibition; ERp5 insulin aggregation, absorbance 650 nm, 90 min; inhibition, % at 9.99 µM; 0.05% of 350,000 active; AID 651711;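 active means mean replicate inhibition above about 25%, with every replicate also reaching it, limit read from the data, passing the limit was not always enough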
Target sequence (Q15084 whole entry, looked up): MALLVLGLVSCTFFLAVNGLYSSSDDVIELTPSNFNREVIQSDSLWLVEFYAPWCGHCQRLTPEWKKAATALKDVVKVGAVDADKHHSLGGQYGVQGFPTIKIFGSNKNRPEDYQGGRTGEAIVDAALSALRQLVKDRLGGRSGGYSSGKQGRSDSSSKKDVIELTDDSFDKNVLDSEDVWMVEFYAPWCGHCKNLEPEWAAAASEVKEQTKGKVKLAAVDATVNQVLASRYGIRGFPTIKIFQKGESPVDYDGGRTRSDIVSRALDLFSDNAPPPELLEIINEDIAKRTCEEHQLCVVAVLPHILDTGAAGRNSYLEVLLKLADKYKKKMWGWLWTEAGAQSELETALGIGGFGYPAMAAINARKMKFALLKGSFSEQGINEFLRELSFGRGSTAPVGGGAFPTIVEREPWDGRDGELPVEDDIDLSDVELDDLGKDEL
SIRT5 inh: inhibitors of human sirtuin-5 desuccinylase; Purified SirT5, succinyl-peptide AMC, trypsin-coupled fluorescence; inhibition, % at 15 µM; 1.1% of 330,000 active; AID 652115; in the data active means inhibition above about 15%
PDI turbidity: PDI (human) enzyme inhibition; PDI insulin aggregation turbidity, A650, 90 min; inhibition, % at 10 µM; 0.052% of 350,000 active;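 active means mean inhibition across replicates of 30% or more, whatever share of single replicates reach that level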
HDAC3 inh: human HDAC3 inhibition; inhibition, % at 8.3 µM; AID 2718; recombinant HDAC3, fluorogenic peptide/trypsin coupled, fluorescence; 0.15% of 320,000 active; O15379; in the data active means inhibition above about 26%, passing the limit was not always enough
ERAP1 HTS inh: inhibitors of human ERAP1 aminopeptidase. 0.15% of 340,000 active. AID 652197. inhibition, % at 10.7 µM. Q9NZ08. recombinant ERAP1, Leu-AMC fluorescence, 60 min;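 active means mean replicate inhibition of at least 30%, or all replicates individually reaching that 30% level; inactive means mean below 30% and not every replicate reaching it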;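 further: 0% = neutral control wells and 100% = L-leucinethiol positive control wells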
Numbers without * were called inactive; ? = inconclusive; . = no result shown; ! = a repeat was not active. The entries come from a sample that favours hits as a whole.

SMILES	ERp5 inh	SIRT5 inh	PDI turbidity	HDAC3 inh	ERAP1 HTS inh
C[C@@H]1CN([C@H](C)CO)C(=O)c2cc(NS(=O)(=O)c3ccc(Cl)cc3)ccc2O[C@@H](C)CCCCO[C@@H]1CN(C)C(=O)c1ccccc1	1	0	.	.	0
CC(C)C#Cc1cnc2c(c1)C(=O)N([C@@H](C)CO)C[C@H](C)[C@@H](CN(C)C(=O)c1ccccc1F)O2	1	-2	.	.	1
C[C@H]1CN([C@@H](C)CO)C(=O)c2cccc(N(C)C)c2O[C@@H]1CN(C)C(=O)NC1CCCCC1	-7	-6	.	.	1
O=C(NCCNC(=O)c1cc(OCC(F)(F)F)ccc1OCC(F)(F)F)Nc1cccc(C(F)(F)F)c1	.	.	0	36*	.
C[C@H]1CCCCO[C@@H](CN(C)C(=O)Nc2ccc(C(F)(F)F)cc2)[C@@H](C)CN([C@@H](C)CO)C(=O)c2cc(NS(=O)(=O)c3ccc(F)cc3)ccc2O1	-1	8	.	.	-2
COc1ccc2cc(C(=O)NCc3ccccc3)c(=O)oc2c1	2	-1	-4	-8	-5
CC1=NN(C(=O)c2ccc(Cn3cc([N+](=O)[O-])cn3)cc2)C(O)(C(F)(F)F)C1 (stereo not drawn)	?	18*	-2	-2	0
C[C@@H]1O[C@@H](OC[C@H]2O[C@@H](Oc3c(-c4ccc(O)c(O)c4)oc4cc(O)cc(O)c4c3=O)[C@H](O)[C@@H](O)[C@@H]2O)[C@H](O)[C@H](O)[C@H]1O	1	2	58*	4	2
CN1C(=O)c2cc(NC(=O)C3CCCCC3)ccc2OC[C@@H]2O[C@@H](CC(=O)NCC3CCCCC3)CC[C@H]21	6	4	.	.	2
COCC#Cc1ccc([C@H]2[C@H](CO)N3C(=O)CN(C(=O)C4CCCC4)C[C@@H]23)cc1	-3	5	.	.	-3
COc1cccc(C(=O)n2c(SC)nc3cc4c(cc32)OCCO4)c1	1	-3	-2	92*	-1
COc1ccc(C(=O)C2CCCN(Cc3cn[nH]c3-c3ccccc3)C2)cc1OC (stereo not drawn)	-5	29*	-1	7	21
C[C@@H]1CCCCO[C@@H](CN(C)C(=O)Nc2ccc(C(F)(F)F)cc2)[C@@H](C)CN([C@H](C)CO)C(=O)c2cc(NC(=O)Nc3ccc4c(c3)OCO4)ccc2O1	3	1	.	.	2
Cc1ccccc1S(=O)(=O)N1CCCCN2[C@H](CO)[C@@H](c3ccc(-c4ccccc4)cc3)[C@@H]2C1	-9	19*	.	.	0
COc1cccc(S(=O)(=O)N[C@H]2C=C[C@@H](CC(=O)NC3CCC3)O[C@H]2CO)c1	2	-6	.	.	0
Cc1nc(CCNC(=O)C2CCC(=O)N(CCc3cccc(F)c3)C2)sc1C (stereo not drawn)	-1	-2	-11	1	-1
CN(C)CC(=O)Nc1ccc2c(c1)[C@@H]1C[C@@H](CC(=O)NCc3cccc(F)c3)O[C@@H](CO)[C@@H]1O2	4	-1	.	.	-2
COc1ccc(CCNC(=O)COC(=O)CCC(=O)c2ccc(F)cc2)cc1OC	3	20*	7	-1	.
Cc1ccc(S(=O)(=O)N(C)C[C@H]2OCCCC[C@@H](C)Oc3ccc(NS(=O)(=O)c4ccccc4)cc3C(=O)N([C@H](C)CO)C[C@H]2C)cc1	-1	19*	.	.	3
O=C(c1ccc(F)cc1)N1CC(=O)N2[C@H](C1)[C@@H](c1ccc(C3=CCCC3)cc1)[C@@H]2CO	0	-2	.	.	2
Cc1c(C(=O)N2CCOCC2)oc2ccccc12	1	16*	-1	10	-1
O=S(=O)(c1cccc(NC(=S)N2CCN(c3ccc(F)cc3)CC2)c1)C(F)F	7	30*	-1	3	6
O=C(C[C@H]1CC[C@H]2[C@@H](COC[C@H](O)CN2Cc2cccc(C(F)(F)F)c2)O1)NCc1ccncc1	1	17*	.	.	-1
O=C(Nc1ccncc1)Nc1cccc(C(F)(F)F)c1	8	-1	-4	12	-1
CCN(C(=O)COC(=O)CNC(=O)c1ccccc1C)C1=CCCCC1	1	24*	23	-2	0
SMILES	ERp5 inh	SIRT5 inh	PDI turbidity	HDAC3 inh	ERAP1 HTS inh
O=C(COc1ccc(F)cc1)c1ccc2c(c1)CCCC2	.	.	-10	7	.
C[C@H](CO)N1C[C@H](C)[C@H](CN(C)C(=O)C2CC2)Oc2ncc(C#CCc3ccccc3)cc2C1=O	3	-7	.	.	0
C[C@@H]1CN([C@H](C)CO)S(=O)(=O)c2ccc(/C=C/c3ccccc3)cc2O[C@H]1CN(C)C(=O)c1ccncc1	4	4	.	.	-2
CCNC(=O)[C@@H]1[C@@H](CO)[C@@H]2Cn3c(ccc(C4=CCCCC4)c3=O)[C@H]1N2CCC(F)(F)F	-2	-24	.	.	1
CC(/C=C/c1ccco1)=N/NC(=O)c1ccc(C)nc1	3	.	0	9	.
Oc1ccc(N2CCN(Cc3cc4c(cc3Br)OCCO4)CC2)cc1	0	2	76*	7	-5
C[C@H](NC(=O)C1CCN(C(=O)[C@H](Cc2ccccc2)NC(=O)OC(C)(C)C)CC1)C(=O)O	-1	-4	0	2	-1
C/C(=N\NC(=O)C1CC1c1ccccc1)c1cccc([N+](=O)[O-])c1 (stereo not drawn)	.	.	3	3	.
C[C@@H]1CN([C@@H](C)CO)C(=O)c2cccc(NC(=O)c3ccc(-c4nccs4)cc3)c2O[C@H]1CN(C)Cc1ccc(Oc2ccccc2)cc1	-2	12	.	.	-6
CCNC(=O)[C@@H]1[C@@H](CO)[C@@H]2Cn3c(ccc(-c4ccc(F)cc4)c3=O)[C@H]1N2C	-2	-3	.	.	9
CN(C)S(=O)(=O)c1ccc(C(=O)Nc2nnc(-c3ccco3)o2)cc1	0	16*	6	1	8
CCC[N+](C)(C)C(C)C(OC(C)=O)c1ccccc1 (stereo not drawn)	6	2	-2	6	41*
O=C(NNC(=O)c1ccccc1-n1cccc1)c1ccccc1	.	.	2	-3	.
CCOC(=O)c1[nH]c2ccc(Br)cc2c1NC(=O)CCN1CCOCC1	4	-5	12	1	34*
Cc1cccc(S(=O)(=O)N2CC[C@@H]3[C@H](CO)Nc4ccc(C#Cc5cccc(F)c5)cc4[C@@H]32)c1	0	6	.	.	-1
CC(=O)Nc1ccc2c(c1)C(=O)N(C)[C@H]1CC[C@@H](CC(=O)NCc3ccccc3)O[C@@H]1CO2	2	5	.	.	3
Cc1ccc(-c2csc3ncnc(SCC(=O)c4ccc5c(c4)OCCO5)c23)cc1	.	.	7	3	.
COC(=O)CC1=C(c2ccc([N+](=O)[O-])cc2)CCC1=O	-4	16*	-9	.	-2
CC(C)C#Cc1cnc2c(c1)C(=O)N([C@@H](C)CO)C[C@@H](C)[C@H](CN(C)C(=O)CN1CCOCC1)O2	-5	-2	.	.	1
COc1ccc(C#Cc2ccc([C@H]3[C@H](CO)N4C(=O)CN(C(=O)c5cccnc5)C[C@@H]34)cc2)cc1	3	37*	.	.	4
NS(=O)(=O)c1ccc(F)c(C(=O)O)c1	8	19*	4	-7	1
CN(C)c1ccc(C(=O)n2nnc3ccccc32)cc1	.	.	4	91*	.
COc1ccccc1/C=C/C(=O)NCC(=O)N/N=C/c1ccc(C)o1	2	100*	-1	4	4
CCCCCCCCCCCCCCCCn1cc[n+](C)c1	14	7	?	?	79*
